# Test results: ChEMBL document CHEMBL1157539, “Thousands of chemical starting points for antimalarial lead identification” (Nature, 2010)
# Values joined by “and” are separate entries in the source; they are usually repeats but may differ in a detail not shown here. Equal entries are not always repeated.
# Columns and labels:
# Assay type in all cases: functional
# Plasmodium falciparum [1] = assay: GSK_TCMDC: Inhibition of Plasmodium falciparum 3D7 in whole red blood cells, using parasite LDH activity as an index of growth. Test compounds present at 2uM
# Plasmodium falciparum [2] = assay: GSK_TCMDC: Inhibition of Plasmodium falciparum Dd2 in whole red blood cells, using parasite LDH activity as an index of growth. Test compounds present at 2uM
# HepG2 = assay: GSK_TCMDC: Percent inhibition of human HepG2 cell line. Test compounds present at 10uM.
Compound,Inhibition (Plasmodium falciparum [1]),Inhibition (Plasmodium falciparum [2]),Inhibition (HepG2)
C#CCN1CCC2=C(C1)c1c(O)cc(C(C)CCCc3ccc(F)cc3)cc1OC2(C)C (stereo unspecified),98%,90%,1%
CCCCCCC(C)(C)c1cc(O)c2c3c(c(=O)oc2c1)CCN(Cc1ccccc1)C3.Cl,100%,99%,3%
CC(=O)Nc1ccc(CN2CCC(N(C)c3cc(NC(=O)c4ccc(F)cc4)ccn3)CC2)cc1.O=C(O)C(F)(F)F,95%,5%,0%
CC[C@H]1CN2CC[C@@H]1C[C@H]2[C@H](O)c1cc(N2CCC(O)CC2)nc2ccc(OC)cc12,99%,92%,15%
Oc1ccc(Cl)cc1CN1CCC(CCOC(c2ccccc2)c2ccccc2)CC1,98%,99%,14%
CN(C)c1cccc(NC(=O)N[C@H]2N=C(c3ccccc3)c3ccccc3N(CC(=O)N3CCCC3)C2=O)c1,98%,98%,0%
COCCNCc1ccc(-c2ccc(CN(C(=O)NC3CCCCC3)C3CCN(Cc4ccccc4)CC3)cc2)cc1.O=C(O)C(F)(F)F,94%,84%,29%
O=C(NC1CCN(CC2(c3ccc(Cl)cc3)CCC2)CC1)c1cc[nH]n1,96%,43%,0%
O=C(/C=C/c1ccc(Cl)c(Cl)c1)N1CCC(CN2CCC(c3c[nH]c4cc(C(F)(F)F)ccc34)CC2)CC1,99%,38%,6%
N#Cc1ccc(N(CC(=O)NCCc2ccccc2)CC2CC2)c2ccccc12.O=C(O)C(F)(F)F,99%,48%,0%
Cn1nc(-c2ccc(S(=O)(=O)N3CCC(CN4CCC(c5c[nH]c6ccccc56)CC4)CC3)s2)cc1C(F)(F)F,93%,48%,16%
NCc1cccc(-c2cccc(CN(C(=O)Nc3ccccc3)C3CCN(Cc4ccccc4)CC3)c2)c1.O=C(O)C(F)(F)F,99%,8%,3%
O=C1NCN(c2ccc(O)cc2)C12CCN(CCCC(c1ccc(F)cc1)c1ccc(F)cc1)CC2,94%,34%,20%
Clc1ccc2nccc(N3CCC(CN4CCC(c5c[nH]c6ccccc56)CC4)CC3)c2c1.O=C(O)C(F)(F)F,100%,81%,46%
CN(C)c1cccc(NC(=O)NC2N=C(c3ccccc3)c3ccccc3N(CC(=O)N(C)c3ccccc3)C2=O)c1 (stereo unspecified),99%,80%,1%
CC(=O)Nc1ccc2[nH]cc(C3CCN(CC4CCC(NC(=O)/C=C/c5ccc(Cl)c(Cl)c5)CC4)CC3)c2c1 (stereo unspecified),100% and 90%,99% and 59%,10% and 18%
CC[C@H]1CN2CC[C@@H]1C[C@H]2[C@H](O)c1ccnc2ccc(Cl)cc12.Cl,100%,98%,0%
O=C(c1ccccc1)C1CC1CN1CC=C(c2c[nH]c3ccccc23)CC1 (stereo unspecified),95%,73%,4%
COc1ccc(CCNCc2ccc3c(C)cc(N)nc3c2)cc1,100%,69%,12%
O=C(/C=C/c1ccc(Cl)c(Cl)c1)NC1CCC(CN2CCC(c3c[nH]c4ccccc34)CC2)CC1 (stereo unspecified),100%,85%,27%
CCCCCCCc1cc(O)c2c(c1)OC(C)(C)c1ccncc1-2.Cl,95%,52%,0%
c1ccc(C(OCCC2CCN(Cc3cccc4cccnc34)CC2)c2ccccc2)cc1,99%,99%,9%
Cc1cc(NC(=O)[C@H](CC(C)C)Nc2ccc(C#N)c3ccccc23)ccc1F.O=C(O)C(F)(F)F,95%,88%,35%
CNCC(O)c1cc(Cl)c(Cl)cc1C.Cl (stereo unspecified),98%,88%,0%
CC(=O)C1(c2ccccc2)CCN(CCC(NC(=O)c2cc(C(F)(F)F)cc(C(F)(F)F)c2)c2ccc(Cl)c(Cl)c2)CC1.Cl (stereo unspecified),91%,82%,9%
O=C(NC1CCN(CCc2c[nH]c3ccc(F)cc23)CC1)c1ncc(-c2ccccc2)[nH]1.O=C(O)C(F)(F)F,100%,69%,0%
O=C(/C=C/c1ccc(Cl)cc1Cl)NC1CCC(CN2CCC(c3c[nH]c4ccccc34)CC2)CC1 (stereo unspecified),100%,79%,37%
